Drawing on PubChem BioAssay (EPA / NIEHS), this text covers outcome and AC50 for 15 compounds.

Molecules are shown by their SMILES. Results filed as inconclusive are left out. The source made the active and inactive calls. The calls were made as follows, unless noted: active = hit-call score of the fitted dose curve at least 0.9, where 1 is the maximum; inconclusive = response in the unintended direction; inactive = score below 0.9.

The target of assay [1] is frog Thyroid hormone Receptor alpha (TRa), thra-a (gene 397942) (UniProt P15204). The assay can be described thus: ATG_frTRa_XSP2: Attagene TRANS-FACTORIAL Multi-Species (XSP2) HepG2 Assay for frog Thyroid hormone Receptor alpha (TRa) (AID 2283839). A digest of the protocol: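 Frog thyroid receptor alpha was tested as an exogenous NR-Gal4 fusion in transiently transfected HepG2 cells. After 24 h chemical treatment, reporter mRNA induction was quantified by RT-PCR and capillary electrophoresis, with gain-of-signal analysed relative to DMSO.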

Assay [2] concerns the target human Thyroid hormone Receptor beta (TRb), THRB (gene 7068) (UniProt P10828). The assay can be described thus: ATG_hTRb_XSP2: Attagene TRANS-FACTORIAL Multi-Species (XSP2) HepG2 Assay for human Thyroid hormone Receptor beta (TRb) (AID 2283840).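 Also: actives raise reporter mRNA so potency reflects agonist-like gain of signal.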 The method, boiled down: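 In this cell-based multiplex, HepG2 liver cells carrying transfected GAL4-UAS reporter constructs are exposed to chemical for 24 hours, then reporter transcripts are measured by RT-PCR with capillary electrophoresis, scored as gain of signal against DMSO.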

Assay [3] relates to Sodium/Iodide Symporter (NIS), SLC5A5 (gene 6528). In words: CPHEA_Stoker_NIS_Inhibition_RAIU: CPHEA's Radioactive Iodide Uptake (RAIU) Assay for Sodium/Iodide Symporter (NIS) Inhibition, Stoker and Laws Labs (AID 2283841). The method, boiled down: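 Test chemicals, six concentrations from 0.001 to 100uM in 0.5% DMSO, were co-incubated with carrier-free 125I (final 329pM) on hNIS-HEK293T-EPA monolayers in pH 7.4 HEPES-buffered HBSS. Plates stood 2 hours at room temperature, then were washed cold and counted.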

Assay [4] is described as follows: CPHEA_Stoker_NIS_Cytotoxicity: Cytotoxicity Assessment for CPHEA's Radioactive Iodide Uptake (RAIU) Assay for Sodium/Iodide Symporter (NIS) Inhibition, Stoker and Laws Labs (AID 2283897).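 As to AC50: active means loss of ATP signal versus DMSO meaning cytotoxicity.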 The method, boiled down:
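Viability in hNIS-HEK293T-EPA cells is scored as a drop in luciferase-detected ATP following 2-hour room-temperature exposure (0.001–100uM; triplicate wells, three cell passages), with DMSO as negative control.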

Assay [5] deals with PGR (gene 5241) (UniProt P06401). The assay can be described thus: TOX21_PR_BLA_Followup_Antagonist_ratio: Tox21 HEK293 Progesterone Receptor (PR) Antagonism Beta-lactamase Follow-Up Assay, Ratio (AID 2283934). A digest of the protocol: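 PR-UAS-bla HEK293T cells, 3,000/well in 2% charcoal-stripped FBS, given compound plus 1nM R5020 agonist for 16 hr at 37C. Beta-lactamase FRET substrate 2 hours, ratio cleaved/uncleaved fluorescence; viability by CellTiter-Glo in same wells.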

The nature of assay [6]: TOX21_PR_BLA_Followup_Agonist_viability: Viability Assessment in the Tox21 HEK293 Progesterone Receptor (PR) Agonism Beta-lactamase Follow-Up Assay (AID 2283935).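 Also: signal loss means lower viability so actives are cytotoxic.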 A digest of the protocol: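 PR-UAS-bla HEK293T cells in 2% charcoal-stripped FBS medium, plated 6 hr before compound addition, exposed 16 hr at 37C. Viability read by CellTiter-Glo ATP luminescence after 30 min at room temperature, in the same wells as the beta-lactamase readout.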

A short description of assay [7]: TOX21_PR_BLA_Followup_Antagonist_viability: Viability Assessment in the Tox21 HEK293 Progesterone Receptor (PR) Antagonism Beta-lactamase Follow-Up Assay (AID 2283936).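 Also: hits lower the luminescence signal meaning cytotoxicity.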 The method, boiled down:
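PR-UAS-bla HEK293T cells (3,000/well, 2% charcoal-stripped FBS) given compound plus R5020 agonist, 16 h at 37C. CellTiter-Glo added after bla read, 30 min at room temperature; luminescence loss indicates cytotoxicity.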

For assay [8], the target named is PGR (gene 5241) (UniProt P06401). The assay can be described thus: TOX21_PR_LUC_Followup_Antagonist: Tox21 HEK293 Progesterone Receptor (PR) Antagonism Luciferase Follow-Up Assay (AID 2283938).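 Also: curve fitted upward as signal gain over DMSO baseline despite antagonist label.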 A digest of the protocol: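 A follow-up to the PR bla screen using HEK293-PR-A-luc cells, multiplexed with cell viability to flag cytotoxicity. Reporter luminescence after 16 h compound exposure was analysed relative to DMSO.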

Assay [9] in a line: TOX21_PR_LUC_Followup_Antagonist_viability: Viability Assessment in the Tox21 HEK293 Progesterone Receptor (PR) Antagonism Luciferase Follow-Up Assay (AID 2283940). The method, boiled down: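 HEK293-PR-A-luc cells kept in charcoal-stripped FBS medium were plated 5 h before compound addition, then exposed 16 h at 37C; viability read as cellular ATP by luciferase luminescence, loss of signal indicating cytotoxicity.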

Assay [10] is described as follows: CEETOX_H295R_OHPREG_noMTC: CeeTox H295R High-throughput Steroidogenesis Assay for OH-Pregnenolone (OHPREG), maximum tolerated concentration (MTC) filtered results only (AID 2283912; active = hit-call score of the fitted dose curve at least 0.9, where 1 is the maximum; inactive = score below 0.9). To be noted: actives raise or lower the signal. A digest of the protocol:
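H295R human adrenal cells, forskolin-prestimulated (10 uM, 48 h), then exposed to test chemical in 0.1% DMSO for 48 h. 17alpha-hydroxypregnenolone in medium measured by HPLC-MS/MS after MTBE extraction; bidirectional fit versus DMSO, concentrations not MTC-filtered.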

Assay [11] is described as follows: CEETOX_H295R_OHPROG_noMTC: CeeTox H295R High-throughput Steroidogenesis Assay for OH-Progesterone (OHPROG), maximum tolerated concentration (MTC) filtered results only (AID 2283914; active = hit-call score of the fitted dose curve at least 0.9, where 1 is the maximum; inactive = score below 0.9). To be noted: actives raise or lower the signal. A digest of the protocol: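 H295R human adrenal cells prestimulated 48 h with 10 uM forskolin, then exposed 48 h to test chemical (0.1% DMSO final). Medium 17alpha-hydroxyprogesterone extracted with MTBE, quantified by HPLC-MS/MS; bidirectional fit versus DMSO, concentrations not MTC-filtered.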

Assay [12] is described as follows: CEETOX_H295R_PROG_noMTC: CeeTox H295R High-throughput Steroidogenesis Assay for Progesterone (PROG), maximum tolerated concentration (MTC) filtered results only (AID 2283920; active = hit-call score of the fitted dose curve at least 0.9, where 1 is the maximum; inactive = score below 0.9). To be noted: actives raise or lower the signal. The method, boiled down:
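H295R human adrenal cells were prestimulated 48 h with 10 uM forskolin, then exposed 48 h to test chemical (0.1% DMSO final). Progesterone in medium was quantified by HPLC-MS/MS; bidirectional fitting versus DMSO, concentrations not MTC-filtered.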

Chain of PGR (gene 5241) (P06401 whole entry, looked up): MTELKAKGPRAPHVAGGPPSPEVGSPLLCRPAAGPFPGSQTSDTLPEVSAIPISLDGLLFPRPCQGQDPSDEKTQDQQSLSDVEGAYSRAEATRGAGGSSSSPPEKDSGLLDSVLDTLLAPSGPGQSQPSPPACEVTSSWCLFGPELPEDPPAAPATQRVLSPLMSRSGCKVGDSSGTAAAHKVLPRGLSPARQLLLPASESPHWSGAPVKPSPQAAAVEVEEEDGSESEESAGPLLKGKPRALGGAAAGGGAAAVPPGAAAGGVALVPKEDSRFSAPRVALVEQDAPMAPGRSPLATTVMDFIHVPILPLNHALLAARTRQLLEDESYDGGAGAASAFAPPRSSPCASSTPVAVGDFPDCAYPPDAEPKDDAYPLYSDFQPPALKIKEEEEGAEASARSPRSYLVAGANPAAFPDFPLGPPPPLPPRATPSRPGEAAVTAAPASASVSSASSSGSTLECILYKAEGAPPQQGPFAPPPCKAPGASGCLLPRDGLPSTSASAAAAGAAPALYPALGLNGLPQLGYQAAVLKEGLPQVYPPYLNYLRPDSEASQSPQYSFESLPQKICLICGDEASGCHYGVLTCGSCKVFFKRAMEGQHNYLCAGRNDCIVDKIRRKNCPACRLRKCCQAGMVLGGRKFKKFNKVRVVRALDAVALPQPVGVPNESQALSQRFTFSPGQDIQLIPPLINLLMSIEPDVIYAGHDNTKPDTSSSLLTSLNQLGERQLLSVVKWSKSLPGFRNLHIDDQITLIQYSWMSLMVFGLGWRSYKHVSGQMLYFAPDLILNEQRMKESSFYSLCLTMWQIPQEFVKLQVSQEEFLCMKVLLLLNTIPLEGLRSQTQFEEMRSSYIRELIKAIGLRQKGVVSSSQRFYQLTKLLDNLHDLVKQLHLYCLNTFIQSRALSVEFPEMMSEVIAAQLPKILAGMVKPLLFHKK
Chain of human Thyroid hormone Receptor beta (TRb), THRB (gene 7068) (P10828 whole entry, looked up, the tested form may be a part): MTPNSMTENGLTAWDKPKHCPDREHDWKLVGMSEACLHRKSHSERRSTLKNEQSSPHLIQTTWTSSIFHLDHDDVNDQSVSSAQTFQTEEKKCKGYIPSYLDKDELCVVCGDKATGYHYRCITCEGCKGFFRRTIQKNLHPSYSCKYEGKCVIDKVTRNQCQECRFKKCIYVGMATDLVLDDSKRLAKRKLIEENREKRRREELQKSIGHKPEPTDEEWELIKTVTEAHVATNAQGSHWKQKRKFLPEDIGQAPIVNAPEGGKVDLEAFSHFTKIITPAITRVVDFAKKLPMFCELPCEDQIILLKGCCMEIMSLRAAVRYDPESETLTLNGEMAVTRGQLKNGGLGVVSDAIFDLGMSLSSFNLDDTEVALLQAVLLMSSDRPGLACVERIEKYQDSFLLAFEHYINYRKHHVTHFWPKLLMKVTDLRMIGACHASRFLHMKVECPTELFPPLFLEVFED
Chain of frog Thyroid hormone Receptor alpha (TRa), thra-a (gene 397942) (P15204 whole entry, looked up, the tested form may be a part): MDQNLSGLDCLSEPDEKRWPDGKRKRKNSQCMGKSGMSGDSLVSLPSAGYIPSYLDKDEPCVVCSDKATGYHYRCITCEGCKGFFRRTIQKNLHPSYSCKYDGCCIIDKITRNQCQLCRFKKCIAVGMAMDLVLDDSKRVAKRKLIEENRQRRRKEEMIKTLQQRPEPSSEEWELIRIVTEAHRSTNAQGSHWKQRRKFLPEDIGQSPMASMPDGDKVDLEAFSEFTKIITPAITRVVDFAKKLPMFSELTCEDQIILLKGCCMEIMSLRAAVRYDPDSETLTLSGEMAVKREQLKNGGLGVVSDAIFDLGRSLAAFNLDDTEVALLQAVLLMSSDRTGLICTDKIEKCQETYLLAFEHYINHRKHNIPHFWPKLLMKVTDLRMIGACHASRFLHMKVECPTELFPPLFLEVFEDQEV

Take `O=P(OC(CCl)CCl)(OC(CCl)CCl)OC(CCl)CCl`: the outcome in [1], in assay [2], in assay [3], in assay [4], in [6] and in [7] was inactive. Further, the compound was classed as inactive in assay [9]. Moreover, the AC50 with PGR (gene 5241) [5] is 18.2 µM (active); with PGR (gene 5241) [8], 46.1 µM (active).

`CN(C)c1ccc(N=NS(=O)(=O)O)cc1`: the result in [4] was inactive.

Turning to `CCOc1cccc(-n2cc(C(=O)N3CCN(c4cc(C(=O)O)c5ccccc5c4)CC3)nc2-c2ccc(C)cc2)c1`, the AC50 was 83.6 µM (active) in assay [3] and 6.27 µM (active) in assay [4].

With `CC(C)(O)c1coc(S(=O)(=O)NC(=O)Nc2c3c(cc4c2CCC4)CCC3)c1`, the outcome in assay [4] was inactive.

On to `COc1ccc(/C=C/S(=O)(=O)NC(=O)c2ccc(C)cc2Cl)cc1`, for which the outcome in [4] was inactive.

As to `COc1cccc(-c2ccc(/C=C\CN3CCCCCC3)cc2Cl)c1`, the result in [3] and in assay [4] was inactive.

With `CCOC(=O)c1ccc(C2CCC(NC[C@H](O)COc3ccc(O)c(NS(C)(=O)=O)c3)CC2)cc1` (stereo partly drawn), the result in assay [4] was inactive.

In the case of `CN(C)c1ccc(Cc2ccc(N(C)C)cc2)cc1`, the result in [3] and in assay [4] was inactive.

As for `O=C(OC[C@H]1O[C@@H](OC(=O)c2cc(O)c(O)c(OC(=O)c3cc(O)c(O)c(O)c3)c2)[C@H](OC(=O)c2cc(O)c(O)c(OC(=O)c3cc(O)c(O)c(O)c3)c2)[C@@H](OC(=O)c2cc(O)c(O)c(OC(=O)c3cc(O)c(O)c(O)c3)c2)[C@@H]1OC(=O)c1cc(O)c(O)c(OC(=O)c2cc(O)c(O)c(O)c2)c1)c1cc(O)c(O)c(OC(=O)c2cc(O)c(O)c(O)c2)c1`, the outcome in [3] and in [4] was inactive.

With `COCCOc1cc2cc(C(=O)NC3CCN(C(C)C)CC3)n(CC(=O)Nc3ccc(Cl)cn3)c2cn1`, the result in assay [3] and in assay [4] was inactive.

With `CCOC(=O)COc1ccc2c(c1)CC(NCC(O)c1cccc(Cl)c1)CC2` (stereo not drawn), the outcome in [3] and in [4] was inactive.

For `CCCCCCc1ccc(O)cc1O`, the result in [4] was inactive.

With `Fc1ccccc1[C@@H](F)COC1CCC(Nc2ncnc3[nH]ncc23)CC1` (stereo partly drawn), the results for the AC50 in assay [3] and in assay [4] were 89.1 µM (active) and 9.92 µM (active), respectively.

As to `O=C(NS(=O)(=O)/C=C/c1ccccc1)c1ccc(F)cc1Cl`, the results for the AC50 in assay [10] and in assay [11] were 7.49 µM (active) and 5.24 µM (active), respectively. The compound was called inactive in assay [12].

As for `CC(C)c1cccc(C(C)C)c1N1C(=O)c2ccc(O)cc2C1=O`, the result in assay [3], in [4], in assay [6], in assay [7] and in assay [9] was inactive. Also, the values for the AC50 with PGR (gene 5241) [5] and with PGR (gene 5241) [8] were 15.7 µM (active) and 17.3 µM (active), respectively.
